Assay results published in PubChem BioAssay (Tox21).
Unmarked numbers belong to inactive results. Inconclusive results are not listed. Entries that show only a call come without a potency. The source made the active and inactive calls. Unless noted, the call rests on the fitted dose curve; in most records, active means well fitted curve in the direction sought with a large enough effect in the repeat runs; inconclusive means weak or mixed curves; inactive means no such curve, though single readings can be large; an effect the other way counts as inactive or inconclusive.

Legend:
[1] = qHTS assay to identify small molecule agonists of the estrogen receptor alpha (ER-alpha) signaling pathway in the presence of an antagonist - cell viability counter screen (AID 1259386);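 further: cells exposed to compounds for 22 h at 37 °C before the viability read; nearly all actives have a fitted effect of over 30% in size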; further: potency means the concentration at half of the fitted maximal effect
Summary of the method: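 In this counter screen, compound effects on VM7Luc4E2 viability were tested in the presence of the antagonist ICI-182,780 at 10.0nM final. Compounds were dosed at 15 concentrations, exposure lasted 22hr, and the CellTiter-Fluor signal was read.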

[2] = biological target: Progesterone receptor (Homo sapiens) (UniProt P06401); test: qHTS assay to identify small molecule agonists of the progesterone receptor (PR) signaling pathway (AID 1346784; calls by dose curve; further: nearly all actives have a fitted effect of over 30% in size)
Summary of the method: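 Using charcoal-stripped serum (2%) to limit endogenous steroids, PR-UAS-bla HEK 293T cells received compounds for 16 hr at 37C after 6 hr plating; beta-lactamase FRET fluorescence was recorded following 2 hr substrate loading at room temperature.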

[3] = qHTS assay to identify small molecule antagonists of the progesterone receptor (PR) signaling pathway - cell viability counter screen (AID 1346798); further: series mostly up to about 92 µM; nearly all actives have a fitted effect of over 50% in size
Summary of the method: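 ATP content as viability readout: CellTiter-Glo luminescence, 30 min room temperature, in PR-UAS-bla HEK293T cells after 16 hr compound/R5020 treatment at 37C and 5% CO2.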

[4] = qHTS assay to identify small molecule antagonists of the TGF-beta/Smad signaling pathway - cell viability counter screen (AID 1346824); further: nearly all actives have a fitted effect of over 50% in size; further: potency means the concentration at half of the fitted maximal effect
Summary of the method: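 Cytotoxicity counter-screen run in the same wells as the beta-lactamase Smad reporter read: CellTiter-Glo luminescence after 30 min at room temperature. HEK 293T SBE-bla cells had 5 hr compound exposure at 37 C with TGF-beta1 (0.25 ng/mL stock).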

[5] = qHTS assay to identify small molecule agonists of the TGF-beta/Smad signaling pathway - cell viability counter screen (AID 1346829); further: top concentration of the series differs between compounds; nearly all actives have a fitted effect of over 45% in size
Summary of the method: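 Compound-treated SBE-bla HEK 293T cells (5 hr, 37 C) were assessed for viability with CellTiter-Glo in parallel with the reporter read.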

[6] = qHTS assay to identify small molecule agonists of the TGF-beta/Smad signaling pathway (AID 1346859; active means well fitted activation curve with a large enough effect in the signal ratio in the repeat runs, not every such curve was filed as active; the % refers to the signal ratio; further: series mostly up to about 77 µM)
Summary of the method: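 Stable Smad binding element-beta-lactamase HEK 293T cells; 5 hr compound exposure at 37 C under 5% CO2; 2 hr room-temperature substrate step; fluorescence excited at 405 nm, collected at 460 nm and 530 nm.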

[7] = biological target: Thyrotropin-releasing hormone receptor (Homo sapiens) (UniProt P34981); test: qHTS assay to identify small molecule antagonists of the thyrotropin-releasing hormone receptor (TRHR) signaling pathway (AID 1346877; active means well fitted inhibition curve with a large enough effect in the repeat runs, not every such curve was filed as active; further: series mostly up to about 51 µM)
Summary of the method: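 Kinetic fluorescence (3 min, 1 s resolution) following stimulation with TRH at 1 nM final; HEK293 cells bearing human TRHR; 5 min compound preincubation at RT; concentration-response over 15 points, triplicates.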

[8] = biological target: Thyrotropin-releasing hormone receptor (Homo sapiens) (UniProt P34981); test: qHTS assay to identify small molecule agonists of the thyrotropin-releasing hormone receptor (TRHR) signaling pathway (AID 1346891; calls by dose curve;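 further: HEK293 cells expressing TRHR with calcium dye readout; series mostly up to about 58 µM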)
Summary of the method: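 In 1536-format, 1500 TRHR-Hek293 cells per well grew 18 h, took up calcium dye for 2 h at 37 °C, received compound, and were read kinetically; 15-point titrations, triplicates.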

[9] = Human pregnane X receptor (PXR) small molecule agonists, qHTS cell viability counter screen (AID 1346977); further: nearly all actives have a fitted effect of over 50% in size
Summary of the method: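 Readout is CellTiter-Fluor fluorescence from PXR-Luc HepG2 cells. Plated cells rested 5hr, then were treated with compounds for 24hr at 37C and 5% CO2, with reagent present during the last hour.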

[10] = Caspase-3/7 induction in HepG2 cells by small molecules, qHTS assay (AID 1346978); further: nearly all actives have a fitted effect of over 15% in size
Summary of the method: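 Caspase-3/7 induction was measured by Caspase-Glo 3/7 luminescence (30 min, room temperature) after a 17 hr compound exposure of wild-type HepG2 cells seeded at 2,000 per well and pre-incubated 5 hr.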

[11] = Caspase-3/7 induction in CHO-K1 cells by small molecules, qHTS cell viability counter screen (AID 1346979); further: nearly all actives have a fitted effect of over 35% in size; further: potency means the concentration at half of the fitted maximal effect
Summary of the method: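 To flag cytotoxic compounds, treated CHO-K1 wild-type cells were given CellTiter-Fluor at 16hr and read fluorescently after 1hr at 37C; the caspase-3/7 luminescence was measured in these same wells.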

[12] = Caspase-3/7 induction in CHO-K1 cells by small molecules, qHTS assay (AID 1346980); further: nearly all actives have a fitted effect of over 15% in size
Summary of the method: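 Luminescent Caspase-Glo 3/7 read (30min, room temperature) quantified apoptosis induction. Cells were wild-type CHO-K1, treated with compound for 17hr at 37 C and 5% CO2.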

[13] = Caspase-3/7 induction in HepG2 cells by small molecules, qHTS cell viability counter screen (AID 1346981); further: series mostly up to about 92 µM; nearly all actives have a fitted effect of over 30% in size
Summary of the method: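 In this quantitative HTS counter screen, compounds delivered in DMSO were left on unmodified HepG2 cells for 16 hr at 37 C. Viability was then determined fluorometrically with CellTiter-Fluor, in parallel with caspase-3/7 induction in the same wells.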

[14] = qHTS assay to identify small molecule agonists of the progesterone receptor (PR) signaling pathway - cell viability counter screen (AID 1346799; calls by dose curve; further: nearly all actives have a fitted effect of over 45% in size)
Summary of the method: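 Cytotoxicity in PR-bla HEK293T cells: 16 h compound, 37C; CellTiter-Glo added post-FRET read; luminescence after 30 min RT.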

[15] = biological target: Nuclear receptor subfamily 1 group I member 2 (Homo sapiens) (UniProt O75469); test: Human pregnane X receptor (PXR) small molecule agonists, qHTS assay (AID 1346982); further: nearly all actives have a fitted effect of over 35% in size; further: potency means the concentration at half of the fitted maximal effect
Summary of the method: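 Reporter HepG2 cells expressing PXR-Luc are cultured in charcoal-stripped FBS (5%), treated with compounds for 24 hr at 37 C, and assayed by ONE-Glo luminescence after 30 min at room temperature.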

[16] = biological target: Nuclear receptor subfamily 1 group I member 2 (Rattus norvegicus) (UniProt Q9R1A7); test: Rat pregnane X receptor (rPXR) activation by small molecules, qHTS assay (AID 1346983); settings: rPXR luciferase reporter cells, One-Glo luminescence, 24 h; max activation: active compounds read high; further: nearly all actives have a fitted effect of over 20% in size
Summary of the method: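 Luminescent readout (One-Glo luciferase, 30 min room temperature) followed 24 hr compound treatment at 37 C of rPXR cells plated 2,000 per well and preincubated 5hr; qHTS format with compounds delivered in DMSO.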

[17] = biological target: Progesterone receptor (Homo sapiens) (UniProt P06401); test: qHTS assay to identify small molecule antagonists of the progesterone receptor (PR) signaling pathway (AID 1346795; active means well fitted inhibition curve with a large enough effect in the signal ratio in the repeat runs, not every such curve was filed as active; the % refers to the signal ratio; further: potency means the concentration at half of the fitted maximal effect)
Summary of the method: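 Inhibition of R5020-induced (1 nM final) beta-lactamase reporter signal in PR-UAS-bla HEK293T cells was scored by FRET fluorescence after overnight (16 hr) compound treatment.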

Chain of Nuclear receptor subfamily 1 group I member 2 (Homo sapiens) (O75469 whole entry, looked up): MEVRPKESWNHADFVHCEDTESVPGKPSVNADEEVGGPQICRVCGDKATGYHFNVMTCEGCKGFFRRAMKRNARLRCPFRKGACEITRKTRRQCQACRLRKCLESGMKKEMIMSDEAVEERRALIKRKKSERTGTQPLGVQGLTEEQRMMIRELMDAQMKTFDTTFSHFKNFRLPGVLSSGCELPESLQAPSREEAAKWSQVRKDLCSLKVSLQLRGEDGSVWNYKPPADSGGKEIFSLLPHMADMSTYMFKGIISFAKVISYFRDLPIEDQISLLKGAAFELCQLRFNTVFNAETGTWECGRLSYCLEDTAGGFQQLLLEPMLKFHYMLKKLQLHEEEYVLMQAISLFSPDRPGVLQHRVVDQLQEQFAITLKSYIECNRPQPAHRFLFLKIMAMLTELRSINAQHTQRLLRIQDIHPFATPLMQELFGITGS
Chain of Thyrotropin-releasing hormone receptor (Homo sapiens) (P34981 whole entry, looked up): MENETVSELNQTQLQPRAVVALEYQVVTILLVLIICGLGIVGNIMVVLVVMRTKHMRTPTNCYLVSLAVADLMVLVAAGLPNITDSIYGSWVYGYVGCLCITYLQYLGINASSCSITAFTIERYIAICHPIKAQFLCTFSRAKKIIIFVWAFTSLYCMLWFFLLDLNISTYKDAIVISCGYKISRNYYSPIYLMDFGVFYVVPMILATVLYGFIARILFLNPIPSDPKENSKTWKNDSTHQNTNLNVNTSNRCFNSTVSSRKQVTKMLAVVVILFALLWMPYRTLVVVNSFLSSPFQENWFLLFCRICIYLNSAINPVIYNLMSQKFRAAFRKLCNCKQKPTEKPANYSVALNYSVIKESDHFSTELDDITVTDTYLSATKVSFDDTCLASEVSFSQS
Chain of Progesterone receptor (Homo sapiens) (P06401 whole entry, looked up): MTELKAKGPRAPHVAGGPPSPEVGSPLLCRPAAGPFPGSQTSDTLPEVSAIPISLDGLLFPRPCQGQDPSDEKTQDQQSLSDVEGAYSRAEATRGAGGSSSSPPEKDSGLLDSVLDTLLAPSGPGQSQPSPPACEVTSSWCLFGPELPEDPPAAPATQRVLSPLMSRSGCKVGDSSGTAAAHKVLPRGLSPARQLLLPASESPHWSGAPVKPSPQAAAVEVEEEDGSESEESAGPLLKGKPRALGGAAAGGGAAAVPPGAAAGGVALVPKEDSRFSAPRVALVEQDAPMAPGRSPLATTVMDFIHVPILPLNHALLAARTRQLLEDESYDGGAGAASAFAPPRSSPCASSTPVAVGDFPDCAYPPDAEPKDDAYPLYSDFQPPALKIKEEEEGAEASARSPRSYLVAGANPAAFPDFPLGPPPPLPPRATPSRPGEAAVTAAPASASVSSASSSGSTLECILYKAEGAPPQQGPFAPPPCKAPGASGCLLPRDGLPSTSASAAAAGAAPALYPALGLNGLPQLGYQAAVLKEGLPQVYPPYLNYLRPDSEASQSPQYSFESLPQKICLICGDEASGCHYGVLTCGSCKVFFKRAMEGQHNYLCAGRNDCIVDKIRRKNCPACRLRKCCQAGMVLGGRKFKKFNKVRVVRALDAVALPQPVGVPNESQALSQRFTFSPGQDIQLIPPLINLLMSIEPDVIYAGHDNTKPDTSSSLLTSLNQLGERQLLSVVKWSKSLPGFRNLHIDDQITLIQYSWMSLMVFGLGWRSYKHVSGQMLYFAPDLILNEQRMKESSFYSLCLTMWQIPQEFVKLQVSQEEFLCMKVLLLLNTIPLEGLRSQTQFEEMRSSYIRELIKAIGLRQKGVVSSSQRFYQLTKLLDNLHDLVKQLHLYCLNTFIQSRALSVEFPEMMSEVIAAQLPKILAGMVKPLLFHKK
Chain of Nuclear receptor subfamily 1 group I member 2 (Rattus norvegicus) (Q9R1A7 whole entry, looked up): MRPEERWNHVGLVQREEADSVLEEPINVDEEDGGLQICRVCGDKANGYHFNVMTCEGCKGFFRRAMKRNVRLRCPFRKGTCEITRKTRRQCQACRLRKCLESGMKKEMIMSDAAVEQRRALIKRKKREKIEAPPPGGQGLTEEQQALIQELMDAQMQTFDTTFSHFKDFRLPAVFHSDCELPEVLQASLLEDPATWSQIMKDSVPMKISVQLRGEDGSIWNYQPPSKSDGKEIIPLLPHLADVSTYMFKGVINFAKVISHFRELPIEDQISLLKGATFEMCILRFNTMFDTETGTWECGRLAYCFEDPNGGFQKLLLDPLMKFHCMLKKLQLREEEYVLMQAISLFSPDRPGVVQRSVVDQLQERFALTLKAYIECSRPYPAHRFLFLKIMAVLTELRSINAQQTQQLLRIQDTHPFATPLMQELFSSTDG

SMILES: CO[C@]1(NC(=O)CSC(F)F)C(=O)N2C(C(=O)O)=C(CSc3nnnn3CCO)CO[C@H]21
- Potency [1]: inactive
- Potency [2]: inactive
- Potency [3]: inactive
- Potency [4]: inactive
- Potency [5]: inactive
- Potency [6]: inactive
- outcome [7]: inactive
- Potency [8]: inactive
- Potency [9]: inactive
- Potency [10]: inactive
- Potency [11]: inactive
- Potency [12]: inactive
- Potency [13]: inactive

SMILES: O=Cc1c2ccccc2c(Cl)c2ccccc12
- Potency [1]: inactive
- Potency [2]: inactive
- Potency [3]: inactive
- Potency [14]: inactive
- Potency [4]: inactive
- Potency [5]: inactive
- Potency [6]: inactive
- Potency [9]: inactive
- Potency [10]: inactive
- Potency [11]: 23.7 µM (active)
- Potency [12]: inactive
- Potency [13]: inactive
- Potency [15]: inactive

SMILES: CCCCN1CCCC1C(=O)Nc1c(C)cc(C)cc1C (stereo not given)
- Potency [1]: inactive
- Potency [2]: inactive
- Potency [3]: inactive
- Potency [4]: inactive
- Potency [5]: inactive
- Potency [6]: inactive
- outcome [7]: inactive
- Potency [8]: inactive
- Potency [9]: inactive
- Potency [10]: inactive
- Potency [11]: inactive
- Potency [12]: inactive
- Potency [13]: inactive
- max activation [16]: 14.6%

SMILES: N#[N+]c1ccc2c(S(=O)(=O)[O-])cccc2c1O
- Potency [1]: 43.3 µM (active)
- Potency [2]: inactive
- Potency [4]: inactive
- Potency [5]: inactive
- Potency [6]: inactive
- outcome [7]: inactive
- Potency [8]: inactive
- Potency [10]: inactive
- Potency [12]: inactive
- Potency [13]: inactive
- Potency [15]: inactive

SMILES: COc1ccccc1NC(=O)c1cc2ccccc2cc1O
- Potency [1]: inactive
- Potency [17]: 24.3 µM (active)
- Potency [4]: 49 µM (active)
- Potency [6]: inactive
- Potency [10]: inactive
- Potency [12]: inactive
- Potency [13]: inactive
- Potency [15]: 24.3 µM (active)

SMILES: CC(=O)OCCN(CCOC(C)=O)c1ccc(N=Nc2ccc([N+](=O)[O-])cc2C#N)cc1
- Potency [1]: 54.5 µM (active)
- Potency [2]: inactive
- Potency [3]: inactive
- Potency [4]: inactive
- Potency [5]: inactive
- Potency [6]: inactive
- outcome [7]: inactive
- Potency [8]: inactive
- Potency [10]: inactive
- Potency [11]: 54.5 µM (active)
- Potency [12]: inactive
